Reference: the supplement of paper PMC10338343
± gives the standard deviation.

Test system: MILI (PIWIL2) piRISC loaded with L1MC piRNA (26 nt)
Experiment: pre-steady-state target cleavage rate (min^-1); guide: L1MC piRNA 5'p-UAACUAAAUACUAUGCAAGCUGUAGG; MIWI and MILI are mouse PIWI proteins and EfPiwi is from a freshwater sponge; tags in brackets are library labels; higher = faster piRNA-guided slicing of the target
Procedure, shortened: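 Active affinity-purified piRISC (1 nM) loaded with one synthetic guide was mixed with a transcribed, DNA-blocked target RNA library (0.1 nM), with or without 500 nM GTSF1 partner protein, in HEPES–potassium acetate buffer at 33 °C for 0–8 or 0–960 min. Uncleaved targets were sequenced, normalised to depth and to weakly complementary targets, and pooled across three trials, with k3 capped at 0.0001 min^-1. The pre-steady-state cleavage rate was determined with a burst-and-steady-state fit.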

[1] = auxiliary factor: 500 nM mouse GTSF1
[2] = auxiliary factor: none (no GTSF1)

Sequence | pre-steady-state target cleavage rate [1] | pre-steady-state target cleavage rate [2]
UCCUGGUUCAGCUUGCAUAGAAUUUAGUUA | 0.0374 ± 0.011 | 0.003 ± 0.0029
UCCUGGAAAGCUUGCAUAGUAUUUAGUUA | 0.276 ± 0.016 | 0.00624 ± 0.0022
UCCUGGAUGUGCUUGCUUUGUAUUUAGUUA | 0.0124 ± 0.0051 | 0.00696 ± 0.0024
UCCUGGUACAGGAAGCAUAGUAUUUAGUAA | 0.167 ± 0.023 | 0.00332 ± 0.0019
UCCUGGAUGAGCUUGGUAAGUAUUUAGUUA | 0.009 ± 0.0036 | 0.00405 ± 0.0023
UCCUGGAUCAGCUAGCAUAGUAUUUAGAUA | 0.0957 ± 0.019 | 0.00275 ± 0.0026
UCCUGGAUGAGCUUGCAUAGUUUUUAGUUA | 0.0248 ± 0.0073 | 0.00471 ± 0.0024
UCCUCCUACAGCUUGCAUAGUAUAUUGUUA | 0.128 ± 0.019 | 0.00269 ± 0.0025
UCCUGGAUCACCUUGCAUAGUAAUUAGUUA | 0.198 ± 0.03 | 0.00446 ± 0.0029
UCCUGGAUGUCGAAGCAUAGUAUUUAGUUUA | 0.0244 ± 0.0042 | 0.00589 ± 0.0023
UCCUGGUACACCUUGCAUUGUAUUUAGUUA | 0.15 ± 0.041 | 0.00903 ± 0.0041
UCCUGGAUGAGCUAGCUUAGUAUUUAGUUA | 0.13 ± 0.012 | 0.00773 ± 0.0023
UCCUGGAUGUGCUUGCAUAGUUUUUAGUAA | 0.0109 ± 0.0049 | 0.00391 ± 0.0027
UCCUGGAUGUCCUAGCAUAGUAUUAAGUUA | 0.0366 ± 0.0077 | 0.00287 ± 0.0022
UCCUGGAUCAGCUUGCAUAGUAUAUUGUUA | 0.118 ± 0.014 | 0.00518 ± 0.0025
UCCUGGAUGUGCUUGCAAAGUAUUUAGUAA | 0.033 ± 0.0074 | 0.00287 ± 0.0025
UCCUGGUACAGGUUGCAUAGUUUUUAGUUA | 0.039 ± 0.011 | 0.00732 ± 0.0043
UCCUGGAUGUGCUUGCAUAGUUAUUAGUUA | 0.00903 ± 0.0055 | 0.00639 ± 0.0025
UCCUGGAUGAGCUUGCAGAGUAUUUAGUUA | 0.0869 ± 0.0095 | 0.00792 ± 0.0024
UCCUGGAUCAGCUUGCAUUGUAUAUAGUUA | 0.183 ± 0.018 | 0.00663 ± 0.0022
UCCUGGAUGUCGUUGCAUAGUAUAUUAGUUA | 0.121 ± 0.023 | 0.00754 ± 0.0028
UCCUGGAUCAGCUUGCAUAGAUUUUAGUUA | 0.0267 ± 0.007 | 0.00395 ± 0.0023
UCCUGGAACAGCUUGAUAGUAUUUAGUUA | 0.11 ± 0.013 | 0.00612 ± 0.0022
UCCUGGAUCAGCUUGCAUAGUAUUAACUUA | 0.0348 ± 0.011 | 0.00289 ± 0.0028
UCCUGGAUGUCGUUGCAUAGUAUUUGGUUA | 0.145 ± 0.031 | 0.00722 ± 0.003
UCCUGCUACAGCAAGCAUAGUAUUUAGUAA | 0.281 ± 0.026 | 0.00383 ± 0.0032
UCCUGGAUGAGCUACCAUAGUAUUUAGUUA | 0.101 ± 0.018 | 0.00301 ± 0.0025
UCCUGGAUGUCCUUGGAUAGUAUUUUGUUA | 0.139 ± 0.031 | 0.00318 ± 0.0024

Sequence | pre-steady-state target cleavage rate [1] | pre-steady-state target cleavage rate [2]
UCCUGGUACAGCUUGCAUAGUAAAAAGUUA | 0.104 ± 0.024 | 0.00471 ± 0.003
UCCUGGAUGUCGUUGCAUAGUAUUCUAGUUA | 0.18 ± 0.045 | 0.00434 ± 0.0027
UCCUGGAACAGCUAGCAUAGUAAUUAGUUA | 0.155 ± 0.018 | 0.00801 ± 0.0026
UCCUGGAUGUGGUUGCAUAGUAUUAAGUUA | 0.171 ± 0.048 | 0.00678 ± 0.0029
UCCUGGUACAGCUUCCAUUGUAUUUAGUUA | 0.113 ± 0.039 | 0.00415 ± 0.0035
UCCUGGUACAGCAACCAUAGUAUUUAGUUA | 0.286 ± 0.042 | 0.00442 ± 0.0027
UCCUGGUACAGCUUCCAAAGUAUUUAGUUA | 0.138 ± 0.028 | 0.00693 ± 0.0027
UCCUGGUACAGCUAGCAUAGUAUAUAGUUA | 0.183 ± 0.026 | 0.00329 ± 0.0024
UCCUGGAUGUCCUUGCAUUGUAAUUAGUUA | 0.014 ± 0.0069 | 0.00354 ± 0.0025
UCCUGGAUCACCUUGCAAAGUAUUUAGUUA | 0.0687 ± 0.012 | 0.0045 ± 0.0025
UCCUGGAUGUCGAUGCGUAGUAUUUAGUUA | 0.0121 ± 0.0036 | 0.00501 ± 0.0024
UCCUGGAUGUCGAUGCACAGUAUUUAGUUA | 0.0311 ± 0.0057 | 0.00443 ± 0.0024
UCCUGGAUGUCGAUGCAUAGUAUUUUAGUUA | 0.0747 ± 0.0088 | 0.00647 ± 0.0026
UCCUGGAUGUCCUUGCAUAGUAAUUUAGUUA | 0.0401 ± 0.013 | 0.00555 ± 0.0026
UCCUGGAUGAGCUUGCAUUGUAUAUAGUUA | 0.0992 ± 0.012 | 0.00388 ± 0.0029
UCCUGGAUGUCGAUGGAUAGUAUUUAGUUA | 0.0431 ± 0.0076 | 0.00383 ± 0.0027
UCCUCCUACAGCUUGGAAAGUAUUUAGUUA | 0.141 ± 0.014 | 0.00715 ± 0.0023
UCCUGGAUCUGCUUGCAUAGUAUUUACUUA | 0.0527 ± 0.0096 | 0.00348 ± 0.0027
UCCUGGAUGUGGUUGCAUAGUAUUUUGUUA | 0.0586 ± 0.023 | 0.0039 ± 0.0037
UCCUGGAUGUGCUUGCAUAGUAUUAAGUUA | 0.162 ± 0.025 | 0.00745 ± 0.0021
UCCUGGAUGUCGUUGCCUAGUAUUUAGUUA | 0.0556 ± 0.0094 | 0.00949 ± 0.0028
UCCUGGAUCAGCUUGCUUAGUAUUUAGUAA | 0.218 ± 0.012 | 0.00347 ± 0.0021
UCCUGGAUGUCCUUGGAUAGUAUUUAGUUA | 0.153 ± 0.021 | 0.00762 ± 0.0021
UCCUGGAUGUCCUUGCAUAGUAUUUUAGUUA | 0.107 ± 0.017 | 0.0134 ± 0.0036
UCCUGGAUGUCGAUGCAUAGUAUUUAGUA | 0.0708 ± 0.011 | 0.00401 ± 0.0022
UCCUGGAUGAGGUUGGAUAGUAUUUAGUUA | 0.132 ± 0.021 | 0.00824 ± 0.0025
UCCUGGAUGUCGUUGCAUAGUACUUUAGUUA | 0.0156 ± 0.0059 | 0.00645 ± 0.0028
